According to PubChem BioAssay AID1159580 (chemical genetic matrix, 2015):
Where “and” joins values, the source holds several entries; their conditions need not be identical. Identical values can stand only once. In all, about 5,500 compounds went through this assay and about 2,000 (36%) were called active. Not shown: some 18% with an inconclusive outcome. Cut-off read from the data, not from the text of the source: active = normalized growth mostly below about 0.91 (no sharp cut-off); inconclusive = no clear call, values can overlap the other calls; inactive = mostly above about 0.92. The list shows a part of the results.

Experiment: chemical genetic growth profiling, strain panel (AID 1159580);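 note: tested at 20 µM; growth read once vehicle control cultures reached saturation at 30 °C; 1 = growth at the plate median or of vehicle wells; lower values mean less growth of the strain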
Conditions: S. cerevisiae deletion strains, growth OD

Measured: normalized growth

COc1ccc(-c2cc(C(F)F)nn2-c2ccc(S(N)(=O)=O)cc2)cc1F
inactive: locus YAL013W, strain DEP1, hits give low values 1 | locus YAL021C, strain ccr4, hits give low values 0.991 | locus YAL026C, strain drs2, hits give low values 1.02 | locus YAL030W, strain snc1, hits give low values 1.01 | locus YBL061C, strain skt5, hits give low values 1 | locus YBR009C, strain hhf1, hits give low values 1 | locus YBR021W, strain FUR4, hits give low values 1.02 | locus YBR023C, strain chs3, hits give low values 0.992 | locus YBR171W, strain sec66, hits give low values 1.01 | locus YBR229C, strain ROT2, hits give low values 1.01 | locus YBR231C, strain swc5, hits give low values 1.01 | locus YBR279W, strain paf1, hits give low values 1 | locus YCL011C, strain gbp2, hits give low values 1.01 | locus YCL016C, strain dcc1, hits give low values 0.992 | locus YCL029C, strain bik1, hits give low values 1.01 | locus YCL069W, strain vba3, hits give low values 1 | locus YCR088W, strain abp1, hits give low values 1 | locus YDL005C, strain med2, hits give low values 1 | locus YDL035C, strain GPR1, hits give low values 1.02 | locus YDL040C, strain nat1, hits give low values 1.01 | locus YDL074C, strain BRE1, hits give low values 0.997 | locus YDL101C, strain DUN1, hits give low values 1 | locus YDL134C, strain PPH21, hits give low values 0.994 | locus YDL185W, strain tfp1, hits give low values 1.01 | locus YDL192W, strain arf1, hits give low values 1.01 | locus YDR001C, strain nth1, hits give low values 1.02 | locus YDR069C, strain doa4, hits give low values 1.01 | locus YDR101C, strain arx1, hits give low values 1.01 | locus YDR137W, strain rgp1, hits give low values 1.04 | locus YDR150W, strain NUM1, hits give low values 0.999 | locus YDR159W, strain sac3, hits give low values 1.01 | locus YDR162C, strain NBP2, hits give low values 0.988 | locus YDR195W, strain ref2 0.988 | locus YDR297W, strain sur2, hits give low values 1.01 | locus YDR318W, strain mcm21, hits give low values 1.02 | locus YDR334W, strain swr1, hits give low values 1.02 | locus YDR335W, strain msn5, hits give low values 1 | locus YDR388W, hits give low values 1.02 | locus YDR392W, strain spt3, hits give low values 0.922 | locus YDR502C, strain sam2, hits give low values 0.996 | locus YEL003W, strain gim4, hits give low values 1 | locus YEL037C, strain rad23, hits give low values 1.01 | locus YEL061C, strain CIN8 (second series), hits give low values 1.01 | locus YEL061C, strain CIN8, hits give low values 1 | locus YER015W, strain faa2, hits give low values 0.987 | locus YER016W, strain bim1, hits give low values 1 | locus YER110C, hits give low values 1.03 | locus YER111C, strain swi4, hits give low values 0.999 | locus YER155C, strain BEM2 (second series), hits give low values 0.887 | locus YER155C, strain BEM2, hits give low values 0.998 | locus YER167W, strain BCK2, hits give low values 1.01 | locus YFR010W, strain ubp6, hits give low values 1.02 | locus YGL078C, strain dbp3, hits give low values 0.996 | locus YGL086W, strain mad1, hits give low values 1.03 | locus YGL167C, strain pmr1, hits give low values 0.999 | locus YGL173C, strain kem1, hits give low values 0.998 | locus YGL227W, strain vid30, hits give low values 1.01 | locus YGL240W, strain doc1, hits give low values 0.961 | locus YGL248W, strain PDE1, hits give low values 0.997 | locus YGL253W, strain hxk2, hits give low values 1.01 | locus YGR078C, strain PAC10, hits give low values 0.994 | locus YGR135W, strain pre9, hits give low values 0.982 | locus YGR229C, strain SMI1, hits give low values 0.989 | locus YGR252W, strain gcn5, hits give low values 1.08 | locus YHR013C, strain ard1, hits give low values 1.06 | locus YHR027C, strain rpn1, hits give low values 1.01 | locus YHR030C, strain SLT2, hits give low values 1.01 and 1.05 | locus YHR079C, strain IRE1 (second series), hits give low values 1.02 | locus YHR079C, strain IRE1, hits give low values 1.06 | locus YHR094C, strain hxt1, hits give low values 1.01 | locus YHR129C, strain ARP1, hits give low values 1 | locus YHR142W, strain chs7, hits give low values 0.999 | locus YHR200W, strain rpn10, hits give low values 1.02 | locus YIL066C, strain RNR3, hits give low values 1.01 | locus YIL073C, strain SPO22, hits give low values 1.07 | locus YIL125W, strain kgd1, hits give low values 1.01 | locus YIR030C, strain dcg1, hits give low values 1.01 | locus YJL092W, strain hpr5, hits give low values 1 | locus YJL095W, strain BCK1 (second series), hits give low values 0.997 | locus YJL095W, strain BCK1, hits give low values 0.996 and 1.02 | locus YJL115W, strain asf1, hits give low values 1.01 | locus YJL129C, strain trk1, hits give low values 0.967 | locus YJL134W, strain LCB3, hits give low values 1 | locus YJL154C, strain vps35, hits give low values 0.999 | locus YJL164C, strain tpk1, hits give low values 0.992 | locus YJL166W, strain qcr8, hits give low values 0.984 | locus YJL168C, strain set2, hits give low values 1.02 | locus YJL187C, strain SWE1 (second series), hits give low values 0.995 | locus YJL187C, strain SWE1, hits give low values 1 | locus YJR043C, strain POL32, hits give low values 1.03 | locus YJR066W, strain TOR1, hits give low values 1.01
